Results from PubChem BioAssay AID1159580 (chemical genetic matrix, 2015).
The campaign covered roughly 5,500 compounds. About 2,000 (36%) were called active. About 18% were inconclusive and are not listed. No stated cut-off is given here; in the data, active means normalized growth mostly below about 0.91 (no sharp cut-off); inconclusive means no clear call, values can overlap the other calls; inactive means mostly above about 0.92. This is one part of the list.

Assay: chemical genetic growth profiling, strain panel (AID 1159580);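 further: tested at 20 µM; growth read once vehicle control cultures reached saturation at 30 °C; 1 = growth at the plate median or of vehicle wells; lower values mean less growth of the strain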
Conditions: S. cerevisiae deletion strains, growth OD
[1] = locus YAL013W, strain DEP1, active compounds read low
[2] = locus YBR229C, strain ROT2, active compounds read low
[3] = locus YCL061C, strain MRC1, active compounds read low
[4] = locus YDL101C, strain DUN1, active compounds read low
[5] = locus YDR150W, strain NUM1, active compounds read low
[6] = locus YEL061C, strain CIN8, active compounds read low
[7] = locus YGR078C, strain PAC10, active compounds read low
[8] = locus YHR030C, strain SLT2, active compounds read low
[9] = locus YHR087W, strain rtc3, active compounds read low
[10] = locus YJR043C, strain POL32, active compounds read low
[11] = locus YJR075W, strain HOC1, active compounds read low
[12] = locus YLR039C, strain RIC1, active compounds read low
[13] = locus YLR058C, strain SHM2 (second series), active compounds read low
[14] = locus YLR085C, strain ARP6, active compounds read low
[15] = locus YLR262C, strain YPT6, active compounds read low
[16] = locus YML094W, strain GIM5, active compounds read low
[17] = locus YMR219W, strain ESC1, active compounds read low
[18] = locus YMR263W, strain SAP30, active compounds read low
[19] = locus YMR307W, strain GAS1, active compounds read low
[20] = locus YNL153C, strain GIM3, active compounds read low
[21] = locus YNL298W, strain CLA4 (second series), active compounds read low
[22] = locus YNL322C, strain KRE1, active compounds read low
[23] = locus YNR030W, strain Alg12, active compounds read low
[24] = locus YPL055C, strain LGE1, active compounds read low
[25] = locus YPL241C, strain CIN2, active compounds read low
[26] = locus YPR135W, strain CTF4, active compounds read low
[27] = locus YOL006C, strain TOP1, active compounds read low

Measured: normalized growth

Cc1[nH]ncc1-c1ccccc1
inactive: [1] 1 | [2] 0.978 | [3] 0.973 | [4] 0.979 | [5] 1.01 | [6] 0.986 | [7] 0.998 | locus YGR229C, strain SMI1, active compounds read low 0.999 | [8] 0.981 | [9] 1.02 | locus YJL187C, strain SWE1, active compounds read low 0.983 | [10] 0.984 | [11] 1.02 | [12] 0.873 | [13] 0.986 | [14] 0.994 | [15] 0.896 | [16] 0.974 | [17] 0.995 | [18] 0.967 | [19] 0.933 | locus YNL128W, strain TEP1, active compounds read low 0.993 | [20] 0.961 | [21] 0.98 | [22] 1.01 | [23] 0.991 | [24] 1.07 | [25] 0.986 | [26] 0.921

COc1ccc(NS(=O)(=O)c2c(C)noc2C)cc1
inactive: [1] 1.03 | [2] 1.02 | [3] 1 | [4] 1.02 | [5] 0.995 | [6] 1.03 | [7] 1.04 | [8] 1.06 | [9] 1.02 | [10] 0.995 | [11] 1.02 | locus YKL190W, strain CNB1, active compounds read low 1 | [12] 1.02 | [13] 1 | [14] 1.02 | [15] 1.01 | [16] 1.07 | [17] 0.996 | [18] 0.993 | [19] 0.941 | [20] 1.02 | [21] 1.02 | [22] 1.01 | [23] 1.04 | [27] 1.03 | [24] 1.06 | [25] 0.911 | [26] 1.02

CCn1nc(C)c(Br)c1-c1nc(-c2ccc(C(F)(F)F)cc2)no1
inactive: [1] 1 | [2] 0.999 | [4] 1.02 | [5] 0.902 | [6] 1.01 | [7] 1.01 | [8] 1.08 | [9] 1 | [10] 1.01 | [11] 1 | [12] 0.982 | [13] 1.01 | [14] 1.14 | [15] 1.03 | [16] 1.03 | [17] 0.999 | [18] 1.02 | [19] 1.15 | [20] 0.985 | [21] 1.04 | [22] 1.01 | [23] 1.02 | [27] 1.14 | [24] 0.914 | [25] 0.981 | [26] 1.02

Cc1nn(Cc2ccc(C(=O)Sc3ccc(C(F)(F)F)cn3)o2)c(C)c1Br
active: [8] 0.615 | locus YHR205W, strain SCH9, active compounds read low 0.566 | locus YLR113W, strain HOG1, active compounds read low 0.677 | locus YPL256C, strain CLN2, active compounds read low 0.799
inactive: locus YAR019C, strain CDC15, active compounds read low 0.965 | locus YBL105C, strain PKC1, active compounds read low 0.966 | locus YBR135W, strain CKS1, active compounds read low 0.955 | locus YBR136W, strain MEC1, active compounds read low 0.971 | locus YBR160W, strain CDC28, active compounds read low 0.967 | locus YDL017W, strain CDC7, active compounds read low 0.969 | locus YDL028C, strain MPS1, active compounds read low 0.969 | [4] 0.963 | locus YDL108W, strain KIN28, active compounds read low 0.961 | locus YDL132W, strain cdc53, active compounds read low 0.952 | locus YDL214C, strain PRR2, active compounds read low 0.882 | locus YDR052C, strain DBF4, active compounds read low 0.97 | locus YDR054C, strain cdc34, active compounds read low 0.953 | locus YDR226W, strain ADK1, active compounds read low 0.955 | locus YDR477W, strain SNF1, active compounds read low 0.834 | locus YER123W, strain YCK3, active compounds read low 0.878 | locus YER133W, strain GLC7, active compounds read low 0.898 | locus YFL009W, strain cdc4, active compounds read low 0.957 | locus YFL029C, strain CAK1, active compounds read low 0.962 | locus YFR003C, strain YPI1, active compounds read low 0.968 | locus YFR019W, strain FAB1, active compounds read low 0.932 | locus YFR028C, strain CDC14, active compounds read low 0.963 | locus YGR040W, strain KSS1, active compounds read low 0.81 | locus YGR052W, strain FMP48, active compounds read low 0.871 | locus YGR092W, strain DBF2, active compounds read low 0.855 | locus YHR079C, strain IRE1, active compounds read low 0.858 | locus YHR082C, strain KSP1, active compounds read low 0.763 | locus YIL147C, strain SLN1, active compounds read low 0.969 | locus YJL095W, strain BCK1, active compounds read low 0.827 | locus YJL128C, strain PBS2, active compounds read low 0.871 | locus YJL157C, strain FAR1, active compounds read low 0.911 | locus YJR016C, strain ILV3, active compounds read low 0.955 | locus YJR066W, strain TOR1 (second series), active compounds read low 0.885 | locus YJR066W, strain TOR1, active compounds read low 0.76 | locus YKL048C, strain ELM1, active compounds read low 0.896 | locus YKL067W, strain YNK1, active compounds read low 0.898 | locus YKL101W, strain HSL1, active compounds read low 0.861 | locus YKL193C, strain SDS22, active compounds read low 0.956 | locus YKL203C, strain TOR2, active compounds read low 0.892 | locus YLR133W, strain CKI1, active compounds read low 0.871 | locus YLR403W, strain SFP1, active compounds read low 0.722 | locus YML070W, strain DAK1, active compounds read low 0.894 | locus YMR001C, strain CDC5, active compounds read low 0.958 | locus YMR205C, strain PFK2 (second series), active compounds read low 0.881 | locus YMR277W, strain FCP1, active compounds read low 0.963 | locus YNL006W, strain LST8, active compounds read low 0.972 | locus YNL020C, strain ARK1, active compounds read low 0.882 | locus YNL161W, strain CBK1, active compounds read low 0.965 | locus YNL183C, strain NPR1, active compounds read low 0.777 | locus YNL207W, strain RIO2, active compounds read low 0.953 | locus YNL222W, strain SSU72, active compounds read low 0.963 | locus YNL307C, strain MCK1 (second series), active compounds read low 0.781 | locus YOL078W, strain AVO1, active compounds read low 0.961 | locus YOL136C, strain PFK27, active compounds read low 0.872 | locus YOR061W, strain CKA2, active compounds read low 0.816 | locus YOR119C, strain RIO1, active compounds read low 0.879 | locus YOR231W, strain MKK1, active compounds read low 0.847 | locus YOR329C, strain SCD5, active compounds read low 0.978 | locus YPL031C, strain PHO85, active compounds read low 0.867 | locus YPL153C, strain RAD53, active compounds read low 0.934 | locus YPL204W, strain HRR25, active compounds read low 0.925 | locus YPL209C, strain IPL1, active compounds read low 0.974 | locus YPR025C, strain CCL1, active compounds read low 0.965 | locus YPR106W, strain ISR1, active compounds read low 0.958 | locus YPR111W, strain DBF20, active compounds read low 0.93 | strain NNK1, active compounds read low 0.928 | strain TSCII, active compounds read low 0.961
